Here are results for 34 molecules from PubChem BioAssay (EPA / NIEHS).

Values joined by “and” are separate entries in the source; they are usually repeats but may differ in a detail not shown here. Identical values can stand only once. Records with an inconclusive call do not appear. Active and inactive are the calls of the source. The calls were made as follows: active = hit-call score of the fitted dose curve at least 0.9, where 1 is the maximum; inconclusive = response in the unintended direction; inactive = score below 0.9.

One may read the AC50 as the midpoint of the concentration-response curve, whichever way the signal moves.

For this experiment, the target named is Bile acid receptor (Homo sapiens) (UniProt Q96RI1). Put plainly: OT_FXR_FXRSRC1_0480: Odyssey Thera (OT) 8-hour HEK293T Protein-Complementation Assay for Farnesoid X receptor/SRC-1 Co-activator (AID 2283383). As to the method: OT_FXR_FXRSRC1_0480 is a cell-based assay that uses HEK293T, a human kidney cell line, with measurements taken at 8 hours after chemical dosing in a 384-well plate.OT_FXR_FXRSRC1_0480 is one of one assay component(s) measured or calculated from the OT_FXR_FXRSRC1_0480 assay. It is designed to make measurements of protein fragment complementation, a form of binding reporter, as detected with fluorescence intensity signals by Protein-fragment Complementation technology.Data from the assay component OT_FXR_FXRSRC1_0480 was analyzed into 1 assay endpoint. This assay endpoint, OT_FXR_FXRSRC1_0480, was analyzed in the positive analysis fitting direction relative to DMSO as the negative control and baseline of activity. Using a type of binding reporter, measures of receptor for gain-of-signal activity can be used to understand the binding at the pathway-level as they relate to the gene NR1H4. Furthermore, this assay endpoint can be referred to as a primary readout, because the performed assay has only produced 1 assay endpoint. To generalize the intended target to other relatable targets, this assay endpoint is annotated to the nuclear receptor intended target family, where the subfamily is non-steroidal.
Chain of Bile acid receptor (Homo sapiens) (Q96RI1 whole entry, looked up, the tested form may be a part): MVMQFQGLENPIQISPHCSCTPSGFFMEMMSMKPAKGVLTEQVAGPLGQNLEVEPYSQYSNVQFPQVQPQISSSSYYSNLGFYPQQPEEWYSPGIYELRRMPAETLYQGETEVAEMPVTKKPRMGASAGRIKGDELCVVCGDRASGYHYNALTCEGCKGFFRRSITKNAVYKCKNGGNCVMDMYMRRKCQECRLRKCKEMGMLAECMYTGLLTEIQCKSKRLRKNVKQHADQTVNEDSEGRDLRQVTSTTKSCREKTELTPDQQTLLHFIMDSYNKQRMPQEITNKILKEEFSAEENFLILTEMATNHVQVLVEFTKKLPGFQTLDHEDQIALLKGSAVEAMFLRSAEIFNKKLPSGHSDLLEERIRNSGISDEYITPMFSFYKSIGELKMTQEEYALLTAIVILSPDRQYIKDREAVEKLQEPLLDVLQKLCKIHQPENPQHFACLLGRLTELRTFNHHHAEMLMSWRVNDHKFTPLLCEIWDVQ
Protein-fragment complementation assay, or PCA, is a method for the identification and quantification of protein-protein interactions. In the PCA, the proteins of interest ("bait" and "prey") are each covalently linked to fragments of a third protein (e.g. DHFR, which acts as a "reporter"). Interaction between the bait and the prey proteins brings the fragments of the reporter protein in close proximity to allow them to form a functional reporter protein whose activity can be measured.
Turning to `COC(=O)N(OC)c1ccccc1COc1ccn(-c2ccc(Cl)cc2)n1`, the AC50 is 1.54 µM (active).
Consider `COP(N)(=O)SC` (centres undefined), for which the call was inactive.
The same measure, in the same setting: with `Cc1c(F)c(F)c(COC(=O)C2C(/C=C(\Cl)C(F)(F)F)C2(C)C)c(F)c1F` (centres undefined) the entry was “inactive”; with `CCON=C(CC)C1=C(O)CC(c2c(C)cc(C)cc2C)CC1=O` (centres undefined), “inactive”.
`C=CCC1=C(C)[C@@H](OC(=O)[C@@H]2[C@@H](C=C(C)C)C2(C)C)CC1=O`: the AC50 is 16.6 µM (active).
Still for that read-out and setting: the result for `Fc1ccc(Oc2ccnc3cc(Cl)cc(Cl)c23)cc1` reads 12.6 µM (active).
Turning to `CCOc1cc(Oc2ccc(C(F)(F)F)cc2Cl)ccc1[N+](=O)[O-]`, the result was inactive.
Same read-out and setting: with `Cc1ccc(-c2c(Cl)nc(C#N)n2S(=O)(=O)N(C)C)cc1` the entry was “inactive”; with `CC(C)C1(C)N=C(c2nc3ccccc3cc2C(=O)O)NC1=O` (centres undefined), “inactive”; with `COP(=S)(OC)Oc1nc(Cl)c(Cl)cc1Cl`, “inactive”.
Consider `CC(Oc1ccc(Cl)cc1Cl)C(=O)O` (centres undefined), for which the call was inactive.
Consider `CCNc1nc(Cl)nc(NCC)n1`, for which the molecule was called inactive.
On the same count and under the same terms, with `CNC(=O)ON=CC(C)(C)SC` the entry was “inactive”.
Consider `C#CCOS(=O)OC1CCCCC1Oc1ccc(C(C)(C)C)cc1` (centres undefined), for which the AC50 is 21.4 µM (active).
Same read-out and setting: the result for `COC(=O)C(C)Oc1ccc(Oc2ccc(Cl)cc2Cl)cc1` (centres undefined) reads 66.2 µM (active).
As to `C=CC1(C)OC(=O)N(c2cc(Cl)cc(Cl)c2)C1=O` (centres undefined), the molecule was called inactive.
Still for that read-out and setting: the result for `CCCC1COC(Cn2cncn2)(c2ccc(Cl)cc2Cl)O1` (centres undefined) reads “inactive”.
On the same count and under the same terms, with `COc1nc(NC(C)C)nc(NC(C)C)n1` the entry was “inactive”.
For `CCOC(=O)C(Cl)Cc1cc(-n2nc(C)n(C(F)F)c2=O)c(F)cc1Cl` (centres undefined), the AC50 was 22.4 µM (active).
Same read-out and setting: the result for `N#Cc1nn(-c2c(Cl)cc(C(F)(F)F)cc2Cl)c(N)c1S(=O)C(F)(F)F` (centres undefined) reads 35 µM (active).
On the same count and under the same terms, with `CCc1nn(C)c(C(=O)NCc2ccc(C(C)(C)C)cc2)c1Cl` the figure was 0.578 µM (active).
Regarding `COC(=O)C=C(C)OP(=O)(OC)OC`, the call was inactive.
Still for that read-out and setting: the result for `CC1=C(C(=O)Nc2ccccc2)SCCO1` reads “inactive”.
The same measure, in the same setting: the result for `CCCCNC(=O)n1c(NC(=O)OC)nc2ccccc21` reads “inactive”.
As to `COc1ccc(C(c2ccc(OC)cc2)C(Cl)(Cl)Cl)cc1`, the AC50 is 32.1 µM (active) and 35 µM (active) and 27 µM (active).
The same measure, in the same setting: the result for `CC1COC(Cn2cncn2)(c2ccc(Oc3ccc(Cl)cc3)cc2Cl)O1` (centres undefined) reads 11.2 µM (active).
With `CCCCC(CC)COC(=O)c1ccccc1C(=O)OCC(CC)CCCC` (centres undefined), the outcome was inactive.
For the molecule `CC(C)Oc1cc(-n2nc(C(C)(C)C)oc2=O)c(Cl)cc1Cl`, the concentration at half-maximal activity (AC50) is 29.5 µM (active).
`C=CCC1=C(C)C(OC(=O)C2C(C=C(C)C)C2(C)C)CC1=O` (centres undefined): the AC50 is 14.9 µM (active).
For `CN(C)C(=S)SSC(=S)N(C)C`, the result was inactive.
As for `CCOP(=S)(OCC)SCn1c(=O)oc2cc(Cl)ccc21`, the AC50 was 17.9 µM (active).
The same measure, in the same setting: with `CC(C)(C)c1ccc(CSc2cnn(C(C)(C)C)c(=O)c2Cl)cc1` the figure was 5.14 µM (active).
With `O=C(O)COc1nc(Cl)c(Cl)cc1Cl`, the molecule was called inactive.
The same measure, in the same setting: with `COC(=O)c1ccccc1C(=O)OC` the entry was “inactive”.
